In PubChem BioAssay:
Activity calls are given as the source filed them.

Columns and labels:
[1] = binders of probe aFSTL3 on microarray, primary screen, stem cell growth factor project, biochemical, small-molecule microarray, fluorescence 635/667 (AID 1064); details: higher = more signal;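 further: measures binding of the biotinylated anti-FSTL3 antibody to printed compounds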
[2] = binders from COS7 lysate, DM2A8 probe, primary screen, torsin A project, cell lysate, small-molecule microarray, fluorescence 635/667 (AID 1065); details: higher = more signal, COS7 lysate expressing mutant human TOR1A
[3] = binders of probe aFGF2 on microarray, primary screen, stem cell growth factor project, biochemical, small-molecule microarray, fluorescence 635/667 (AID 1067); details: higher = more signal;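 further: measures binding of biotinylated aFGF2 protein to printed compounds on slides; z-score merges feature fluorescence and signal-to-noise across triplicate slides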
[4] = binders of probe aFGF10 on microarray, primary screen, stem cell growth factor project, biochemical, small-molecule microarray, fluorescence 635/667 (AID 1071); details: higher = more signal;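 further: score merges 667 nm spot intensity and signal to noise from triplicate slides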
[5] = biological target: Neurogenic locus notch homolog protein 2 (Homo sapiens) (UniProt Q04721); assay: Notch2 binders on small-molecule microarrays, primary screen, biochemical, small-molecule microarray, 635 nm fluorescence, stem cell growth factors (AID 1073); details: Notch2 binding, higher = more signal
Neurogenic locus notch homolog protein 2 (Homo sapiens), sequence (Q04721 whole entry, looked up, canonical isoform): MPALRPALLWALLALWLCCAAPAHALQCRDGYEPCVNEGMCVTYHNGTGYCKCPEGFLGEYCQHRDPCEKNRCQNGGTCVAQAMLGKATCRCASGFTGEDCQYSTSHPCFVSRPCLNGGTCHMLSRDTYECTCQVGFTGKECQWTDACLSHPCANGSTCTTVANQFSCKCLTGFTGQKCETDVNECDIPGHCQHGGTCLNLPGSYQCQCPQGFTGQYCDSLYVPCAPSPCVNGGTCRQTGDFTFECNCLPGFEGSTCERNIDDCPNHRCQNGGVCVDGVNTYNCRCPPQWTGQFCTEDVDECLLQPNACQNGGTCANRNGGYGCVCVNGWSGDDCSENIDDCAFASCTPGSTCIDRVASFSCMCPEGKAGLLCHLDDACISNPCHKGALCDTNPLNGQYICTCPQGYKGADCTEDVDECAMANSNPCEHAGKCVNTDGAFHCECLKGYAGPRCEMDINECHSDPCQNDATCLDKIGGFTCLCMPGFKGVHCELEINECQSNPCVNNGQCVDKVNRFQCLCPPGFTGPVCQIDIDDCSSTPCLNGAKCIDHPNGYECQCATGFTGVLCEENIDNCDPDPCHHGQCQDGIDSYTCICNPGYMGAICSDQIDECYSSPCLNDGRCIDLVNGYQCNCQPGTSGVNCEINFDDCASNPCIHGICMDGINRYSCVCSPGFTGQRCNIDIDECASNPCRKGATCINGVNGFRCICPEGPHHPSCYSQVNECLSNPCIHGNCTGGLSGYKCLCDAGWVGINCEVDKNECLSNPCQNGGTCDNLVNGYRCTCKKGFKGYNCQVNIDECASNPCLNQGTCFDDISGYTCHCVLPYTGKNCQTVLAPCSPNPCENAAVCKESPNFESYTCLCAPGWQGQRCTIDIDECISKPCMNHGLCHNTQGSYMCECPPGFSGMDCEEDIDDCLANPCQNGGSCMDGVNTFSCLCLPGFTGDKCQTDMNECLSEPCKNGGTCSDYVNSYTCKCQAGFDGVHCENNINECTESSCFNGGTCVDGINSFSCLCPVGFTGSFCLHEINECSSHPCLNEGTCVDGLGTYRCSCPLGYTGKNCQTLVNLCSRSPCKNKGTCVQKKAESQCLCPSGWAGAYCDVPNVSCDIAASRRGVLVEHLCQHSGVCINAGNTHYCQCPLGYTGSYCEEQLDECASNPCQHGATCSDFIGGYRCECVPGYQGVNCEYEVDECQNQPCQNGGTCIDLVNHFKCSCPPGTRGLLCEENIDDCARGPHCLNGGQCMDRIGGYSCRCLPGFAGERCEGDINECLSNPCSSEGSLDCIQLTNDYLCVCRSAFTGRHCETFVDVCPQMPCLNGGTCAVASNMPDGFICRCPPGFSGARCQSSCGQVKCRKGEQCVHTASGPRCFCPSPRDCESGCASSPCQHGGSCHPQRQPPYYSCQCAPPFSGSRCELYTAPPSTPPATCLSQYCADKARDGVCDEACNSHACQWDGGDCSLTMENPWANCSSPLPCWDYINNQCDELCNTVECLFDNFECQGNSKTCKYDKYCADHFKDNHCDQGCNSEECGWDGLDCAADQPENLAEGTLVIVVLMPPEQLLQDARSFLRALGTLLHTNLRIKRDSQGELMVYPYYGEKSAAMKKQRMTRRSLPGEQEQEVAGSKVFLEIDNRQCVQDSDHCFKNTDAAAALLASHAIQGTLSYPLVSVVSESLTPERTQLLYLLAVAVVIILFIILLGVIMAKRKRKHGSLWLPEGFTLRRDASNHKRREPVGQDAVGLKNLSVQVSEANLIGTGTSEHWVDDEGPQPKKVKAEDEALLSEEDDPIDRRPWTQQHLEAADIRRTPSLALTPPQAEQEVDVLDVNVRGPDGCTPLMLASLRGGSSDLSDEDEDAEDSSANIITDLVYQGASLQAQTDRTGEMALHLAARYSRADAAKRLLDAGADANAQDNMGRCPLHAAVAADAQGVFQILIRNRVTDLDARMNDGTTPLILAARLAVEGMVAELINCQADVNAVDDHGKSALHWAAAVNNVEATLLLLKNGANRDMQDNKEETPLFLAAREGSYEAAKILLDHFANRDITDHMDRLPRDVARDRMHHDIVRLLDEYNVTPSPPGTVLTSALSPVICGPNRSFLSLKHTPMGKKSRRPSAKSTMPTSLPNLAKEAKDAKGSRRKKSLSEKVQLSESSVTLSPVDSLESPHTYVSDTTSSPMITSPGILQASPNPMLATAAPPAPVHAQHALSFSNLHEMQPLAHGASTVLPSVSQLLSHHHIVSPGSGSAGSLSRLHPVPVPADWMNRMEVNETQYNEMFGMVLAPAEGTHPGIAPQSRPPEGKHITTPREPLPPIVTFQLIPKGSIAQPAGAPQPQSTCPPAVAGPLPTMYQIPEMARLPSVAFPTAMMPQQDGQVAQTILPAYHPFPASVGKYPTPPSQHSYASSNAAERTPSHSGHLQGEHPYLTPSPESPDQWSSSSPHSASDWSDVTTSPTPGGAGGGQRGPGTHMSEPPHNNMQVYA

[6] = biological target: Pro-neuregulin-1, membrane-bound isoform (Homo sapiens) (UniProt Q02297); assay: NRG1 binders on small-molecule microarrays, primary screen, psychiatric disease protein project, biochemical, small-molecule microarray, fluorescence 635/667 (AID 1075); details: NRG1 binding, 635 nm fluorescence, higher = more signal;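 further: score combines 667 nm spot fluorescence with signal to noise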
Pro-neuregulin-1, membrane-bound isoform (Homo sapiens), sequence (Q02297 whole entry, looked up, the tested form may be a part, canonical isoform): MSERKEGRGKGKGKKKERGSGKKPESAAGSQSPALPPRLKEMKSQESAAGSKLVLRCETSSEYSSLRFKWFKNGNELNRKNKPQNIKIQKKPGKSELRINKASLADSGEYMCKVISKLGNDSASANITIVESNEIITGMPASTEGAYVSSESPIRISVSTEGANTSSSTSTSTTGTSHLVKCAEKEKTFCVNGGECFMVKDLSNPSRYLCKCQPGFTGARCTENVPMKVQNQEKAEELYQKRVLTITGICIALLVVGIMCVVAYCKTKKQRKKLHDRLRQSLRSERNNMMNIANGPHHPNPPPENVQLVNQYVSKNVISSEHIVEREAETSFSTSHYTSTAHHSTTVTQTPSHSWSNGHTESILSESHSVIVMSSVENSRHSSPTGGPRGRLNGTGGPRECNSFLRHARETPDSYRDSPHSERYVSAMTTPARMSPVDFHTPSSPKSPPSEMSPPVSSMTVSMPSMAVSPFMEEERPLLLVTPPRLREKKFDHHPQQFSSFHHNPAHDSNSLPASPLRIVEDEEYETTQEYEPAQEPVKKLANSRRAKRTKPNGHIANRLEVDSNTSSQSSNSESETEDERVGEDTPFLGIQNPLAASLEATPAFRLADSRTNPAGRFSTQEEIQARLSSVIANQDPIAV

[7] = system: Neuregulin-1 EGF-like domain; assay: binders of neuregulin-1 EGF-like domain, primary screen, biochemical, small-molecule microarray, 635 nm fluorescence (AID 1081); details: small-molecule microarray binding, higher = more signal;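 further: binding of the protein to compounds printed on small-molecule microarray slides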
[8] = FRG1 promoter luciferase signal modulators, primary screen, FRG1 inhibition for FSHD, cell-based, C2C12 myotubes, firefly/Renilla luciferase, luminescence (AID 1084); details: higher = more signal, called active from +8 up or from −8 down
[9] = binders of probe aFST on microarray, primary screen, stem cell growth factor project, biochemical, small-molecule microarray, fluorescence 635/667 (AID 1086); details: higher = more signal;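 further: score merges 667 nm fluorescence with signal-to-noise of each printed compound spot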
[10] = binders of probe aHhip on microarray, primary screen, stem cell growth factor project, biochemical, small-molecule microarray, fluorescence 635/667 (AID 1087); details: higher = more signal;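 further: score merges spot fluorescence at 667nm with spot signal to noise ratio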
[11] = system: PRMT1 (protein arginine N-methyltransferase 1); assay: PRMT1 binders on small-molecule microarrays, primary screen, biochemical, small-molecule microarray, 635 nm fluorescence (AID 1088); details: small-molecule microarray binding, higher = more signal;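 further: binding of Prmt1 protein to compounds spotted on small-molecule microarray slides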
[12] = yeast growth modulation, basal conditions, primary screen, YJM789 clinical isolate, OD600, 24 h (AID 1089);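 further: growth of clinical yeast isolate S. cerevisiae YJM 789 seeded 1000 cells per well; test concentration not given here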; details: S. cerevisiae YJM789 growth, higher = more signal, called active from +8 up or from −8 down
[13] = fission yeast growth modulation, primary screen, strain 972, OD600, 24 h, no modulator (AID 1090);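 further: basal condition with compound alone and no growth modifier present; test concentration not given here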; details: S. pombe 972 growth, higher = more signal, called active from +8 up or from −8 down
[14] = S. cerevisiae growth modulation with rapamycin, primary screen, strain BY4716, OD600, 96 h (AID 1091); details: higher = more signal, called active from +8 up or from −8 down; further: test concentration not given here
[15] = biological target: Torsin-1A-interacting protein 2 (Homo sapiens) (UniProt Q8NFQ8); assay: LULL1 binders on small-molecule microarray, primary screen, cell lysate, human LULL1 lysate, 635/667 nm fluorescence (AID 1092); details: hLULL1 lysate binding, 635 nm fluorescence, higher = more signal;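 further: probe is lysate of COS7 cells overexpressing human LULL1; score merges per-feature 667 nm fluorescence with signal-to-noise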
Torsin-1A-interacting protein 2 (Homo sapiens), sequence (Q8NFQ8 whole entry, looked up): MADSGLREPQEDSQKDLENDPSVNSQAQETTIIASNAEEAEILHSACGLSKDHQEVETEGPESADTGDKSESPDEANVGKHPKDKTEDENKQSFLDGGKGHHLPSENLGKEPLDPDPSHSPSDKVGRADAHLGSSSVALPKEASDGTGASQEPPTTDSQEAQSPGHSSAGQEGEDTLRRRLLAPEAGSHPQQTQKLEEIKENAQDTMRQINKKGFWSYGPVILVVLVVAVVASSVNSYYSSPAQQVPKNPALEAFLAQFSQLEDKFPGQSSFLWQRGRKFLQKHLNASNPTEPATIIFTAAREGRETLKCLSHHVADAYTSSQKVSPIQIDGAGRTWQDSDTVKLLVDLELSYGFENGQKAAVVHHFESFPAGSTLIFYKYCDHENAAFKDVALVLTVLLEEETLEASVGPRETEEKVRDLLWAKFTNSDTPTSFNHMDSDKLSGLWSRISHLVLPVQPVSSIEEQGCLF

[16] = E. coli growth modulation, two-sided OD650, primary screen, E. coli filamentation project, strain DRC41, 24 h (AID 1093); details: OD650, 24 h, higher = more signal, called active from +8 up or from −8 down;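 further: MC1000 strain lacking acrAB efflux and sulA so SOS filamentation is blocked; test concentration not given here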
[17] = small-molecule microarray binders of probe aLefty2, primary screen, biochemical, biotinylated probe, 635/667 nm fluorescence (AID 1094); details: higher = more signal;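 further: score merges spot fluorescence near 667 nm with spot signal-to-noise ratio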
[18] = system: Noggin (protein binding on small-molecule microarray); assay: Noggin binders on small-molecule microarray, primary screen, biochemical, 635/667 nm fluorescence (AID 1095); details: 635 nm fluorescence, higher = more signal;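 further: score merges 667 nm feature fluorescence with signal to noise over triplicate slides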
[19] = biological target: Neurogenic locus notch homolog protein 3 (Homo sapiens) (UniProt Q9UM47); assay: NOTCH3 binders on small-molecule microarray, primary screen, biochemical, 635/667 nm fluorescence (AID 1096); details: NOTCH3 binding, 635 nm fluorescence, higher = more signal
[20] = small-molecule microarray binders of probe aEGFR, primary screen, biochemical, biotinylated probe, 635/667 nm fluorescence (AID 1097); details: higher = more signal;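 further: probe is a biotinylated anti-EGFR antibody binding compounds printed on slides; score combines fluorescence near 667 nm and signal to noise of each spot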

Row | Structure (SMILES) | composite z-score [1] | composite z-score [2] | composite z-score [3] | composite z-score [4] | composite z-score [5] | composite z-score [6] | composite z-score [7] | z-score [8] | composite z-score [9] | composite z-score [10] | composite z-score [11] | z-score [12] | z-score [13] | z-score [14] | composite z-score [15] | z-score [16] | composite z-score [17] | composite z-score [18] | composite z-score [19] | composite z-score [20]
1 | CC(C)C(CO)N1C(=O)[C@@H]2[C@H]3C(=O)OCC=C[C@H]3OC23C=CCN(Cn2nnc4ccccc42)C(=O)[C@@H]13 (stereo not given in full) | 0.449 | -0.292 | -0.192 | -0.579 | -1.06 | -0.78 | 0.332 | -0.194 (inactive) | -0.499 | -0.137 | -0.0697 | 1.14 (inactive) | 1.13 (inactive) | 0.779 (inactive) | 0.704 | 0.701 (inactive) | -0.262 | -2.09 | -0.254 | -0.2
2 | NC(=O)NCC#Cc1ccc2c(c1)[C@]1(C(=O)N2)[C@H](c2ccc(O)cc2)N2[C@H](c3ccccc3)[C@H](c3ccccc3)OC(=O)[C@H]2[C@@H]1C(N)=O | 0.373 | -1.07 | -0.0925 | -0.568 | -0.847 | -0.283 | 0.266 | -1.07 (inactive) | -0.139 | 0.202 | 0.64 | 0.321 (inactive) | 0.736 (inactive) | 0.183 (inactive) | 1.46 | 0.248 (inactive) | -0.072 | -0.238 | -1.19 | -0.187
3 | Cc1ccccc1C(O)C1C=CC2C(=O)N(Cc3ccccc3)C(=O)C2N1n1cnnc1 (stereo not given) | -0.281 | 0.34 | -0.0085 | 0.304 | 1.02 | 1.03 | 0.92 | 0.253 (inactive) | 0.475 | 0.0053 | 0.601 | -1.26 (inactive) | 0.658 (inactive) | -0.796 (inactive) | 2.38 | -0.0518 (inactive) | 0.0873 | 0.162 | 1.05 | 0.045
4 | C[N+](C)(C)CCCCNC(=O)[C@H]1C[C@H]2C(=O)NCC(=O)N2[C@H]1c1ccc(O)cc1 | -0.392 | 1.83 | -0.0466 | 1.12 | 0.943 | 0.584 | 1.38 | 0.0635 (inactive) | 0.383 | -0.156 | 1.46 | -0.826 (inactive) | 0.0918 (inactive) | -1.71 (inactive) | 1.84 | 0.509 (inactive) | 0.0823 | 2.01 | 1.04 | 0.154
5 | [N-]=[N+]=Nc1ccccc1C[C@]1(C(=O)NCCN2CCOCC2)N=C(c2ccc(OCCCO)cc2)O[C@H]1c1ccccc1N=[N+]=[N-] | -0.195 | -0.354 | 0.125 | 0.763 | 1.64 | 1.59 | 1.33 | -0.344 (inactive) | 0.839 | 0.113 | 1.55 | -2.65 (inactive) | -4.92 (inactive) | -0.821 (inactive) | 3.37 | 0.683 (inactive) | 0.491 | 0.708 | 1.03 | 0.542
6 | CC(C)CCC[C@@H](C)[C@H]1CC[C@@]2(C)C3=C(CC[C@]12C)[C@@]1(C)CC[C@H](OC(=O)C(C)(C)C)C(C)(C)C1CC3 (stereo not given in full) | -0.441 | 0.39 | -0.0609 | 0.298 | 0.575 | -0.036 | 0.307 | -0.987 (inactive) | 0.0166 | -0.0296 | 0.475 | -3.55 (inactive) | -2.59 (inactive) | -2.18 (inactive) | 0.0236 | 0.768 (inactive) | -0.212 | 0.57 | 0.571 | -0.0549
7 | COCCOC(=O)N1C(=O)[C@@]2(c3cc(C#CC4(O)CCCCCC4)ccc31)[C@H](C(=O)N1CCc3cc(OC)c(OC)cc3C1)[C@H]1C(=O)O[C@H](c3ccccc3)[C@H](c3ccccc3)N1[C@@H]2c1ccccc1OCCO | -0.0526 | 1.46 | 0.119 | 0.665 | 1.15 | 0.491 | 1.22 | -0.165 (inactive) | 1.08 | 0.623 | 1.54 | 2.29 (inactive) | 1.05 (inactive) | 3.98 (inactive) | 1.39 | 1.36 (inactive) | 0.226 | 1.29 | 1.06 | 0.295
8 | CC(C)c1ccc(NN2C(C(O)c3cccs3)C=CC3C(=O)N(c4ccccc4)C(=O)C32)cc1 (stereo not given) | 0.222 | -0.14 | 0.117 | 0.353 | 1.66 | 1.54 | 1.19 | -1.87 (inactive) | 0.979 | 0.122 | 1.54 | 0.354 (inactive) | 0.758 (inactive) | 0.331 (inactive) | 3.36 | -1.14 (inactive) | 0.453 | -0.0307 | 1.06 | 0.08
9 | C=CCOC(=O)[C@H]1[C@@H]2C(=O)O[C@@H](c3ccccc3)[C@@H](c3ccccc3)N2[C@@H](c2ccc(OCCOC(=O)[C@H]3C[C@H]4C(=O)N[C@@H](CCCCN(C)C)C(=O)N4[C@H]3c3ccc(O)cc3)cc2)[C@]12C(=O)Nc1ccccc12 | 0.27 | 0.91 | -0.033 | 0.445 | 0.349 | -0.013 | 1.19 | 0.139 (inactive) | 0.86 | 0.0524 | 1.54 | -0.0535 (inactive) | -1.03 (inactive) | -0.713 (inactive) | 2.49 | -0.296 (inactive) | 0.155 | 1.83 | 1.06 | 0.0088
10 | CC(C)NC(=O)[C@@]1(Cc2ccccc2I)c2ccccc2C(=O)N(Cc2ccccc2C(F)(F)F)[C@H]1c1ccc(CO)cc1 | 0.695 | 0.44 | -0.0316 | -0.0029 | 0.234 | 1.71 | 1.21 | -2.61 (inactive) | 0.0674 | 0.533 | 1.53 | -0.442 (inactive) | -1.48 (inactive) | -0.918 (inactive) | 2.84 | 0.125 (inactive) | 0.158 | 0.461 | 0.662 | -0.0304
11 | C#CCOC(=O)N[C@H](C=CCCCC)c1ccccc1 | 0.209 | 0.108 | 0.0934 | 0.239 | 1.33 | 2.33 | 1.31 | -0.237 (inactive) | 0.129 | 0.382 | -0.893 | 0.126 (inactive) | -0.091 (inactive) | 0.0673 (inactive) | 2.96 | 0.392 (inactive) | 0.148 | -0.373 | -0.404 | 0.0082
